“And” between values parts separate entries of the source, which are not always exact repeats. Identical values can stand only once. Out of some 5,500 compounds screened, about 2,000 (36%) were called active. Roughly 18% stayed inconclusive and do not appear here. Cut-off read from the data, not from the text of the source: active = normalized growth mostly below about 0.91 (no sharp cut-off); inconclusive = no clear call, values can overlap the other calls; inactive = mostly above about 0.92. The list shows a part of the results.
Assay: chemical genetic growth profiling, strain panel (AID 1159580);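 note: tested at 20 µM; growth read once vehicle control cultures reached saturation at 30 °C; 1 = growth at the plate median or of vehicle wells; lower values mean less growth of the strain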
Conditions: S. cerevisiae deletion strains, growth OD

Measured: normalized growth

CCC1(CC)C(=O)C=CNC1=O
inactive: locus YAL021C, strain ccr4, active compounds read low 0.998 | locus YAL026C, strain drs2, active compounds read low 0.996 | locus YAL030W, strain snc1, active compounds read low 1 | locus YBL061C, strain skt5, active compounds read low 1.01 | locus YBR009C, strain hhf1, active compounds read low 1.02 | locus YBR021W, strain FUR4, active compounds read low 1.02 | locus YBR023C, strain chs3, active compounds read low 0.994 | locus YBR171W, strain sec66, active compounds read low 0.985 | locus YBR229C, strain ROT2, active compounds read low 1.01 | locus YBR231C, strain swc5, active compounds read low 0.997 | locus YBR279W, strain paf1, active compounds read low 1 | locus YCL011C, strain gbp2, active compounds read low 0.992 | locus YCL016C, strain dcc1, active compounds read low 0.998 | locus YCL029C, strain bik1, active compounds read low 1.01 | locus YCL061C, strain MRC1, active compounds read low 0.999 | locus YCL069W, strain vba3, active compounds read low 0.993 | locus YCR088W, strain abp1, active compounds read low 0.986 | locus YDL005C, strain med2, active compounds read low 0.999 | locus YDL035C, strain GPR1, active compounds read low 1.02 | locus YDL040C, strain nat1, active compounds read low 0.999 | locus YDL074C, strain BRE1, active compounds read low 0.977 | locus YDL101C, strain DUN1, active compounds read low 1 | locus YDL134C, strain PPH21, active compounds read low 1.03 | locus YDL185W, strain tfp1, active compounds read low 1.02 | locus YDL192W, strain arf1, active compounds read low 1.01 | locus YDR001C, strain nth1, active compounds read low 0.997 | locus YDR069C, strain doa4, active compounds read low 1.02 | locus YDR101C, strain arx1, active compounds read low 0.988 | locus YDR137W, strain rgp1, active compounds read low 1.03 | locus YDR159W, strain sac3, active compounds read low 1.02 | locus YDR162C, strain NBP2, active compounds read low 1.02 | locus YDR195W, strain ref2 0.985 | locus YDR297W, strain sur2, active compounds read low 0.995 | locus YDR318W, strain mcm21, active compounds read low 1.01 | locus YDR334W, strain swr1, active compounds read low 0.959 | locus YDR335W, strain msn5, active compounds read low 0.997 | locus YDR388W, active compounds read low 1.01 | locus YDR392W, strain spt3, active compounds read low 0.945 | locus YDR502C, strain sam2, active compounds read low 0.995 | locus YEL003W, strain gim4, active compounds read low 0.994 | locus YEL037C, strain rad23, active compounds read low 0.991 | locus YEL061C, strain CIN8 (second series), active compounds read low 0.992 | locus YEL061C, strain CIN8, active compounds read low 1 | locus YER015W, strain faa2, active compounds read low 1 | locus YER016W, strain bim1, active compounds read low 0.999 | locus YER110C, active compounds read low 1.03 | locus YER111C, strain swi4, active compounds read low 1.01 | locus YER155C, strain BEM2 (second series), active compounds read low 0.992 | locus YER155C, strain BEM2, active compounds read low 1 | locus YER167W, strain BCK2, active compounds read low 1.02 | locus YFR010W, strain ubp6, active compounds read low 0.985 | locus YGL078C, strain dbp3, active compounds read low 1.02 | locus YGL086W, strain mad1, active compounds read low 0.99 | locus YGL167C, strain pmr1, active compounds read low 1 | locus YGL173C, strain kem1, active compounds read low 1.01 | locus YGL227W, strain vid30, active compounds read low 1 | locus YGL240W, strain doc1, active compounds read low 1.02 | locus YGL248W, strain PDE1, active compounds read low 0.987 | locus YGL253W, strain hxk2, active compounds read low 0.985 | locus YGR078C, strain PAC10, active compounds read low 0.97 | locus YGR135W, strain pre9, active compounds read low 1.05 | locus YGR252W, strain gcn5, active compounds read low 0.996 | locus YHR013C, strain ard1, active compounds read low 1.03 | locus YHR027C, strain rpn1, active compounds read low 0.982 | locus YHR030C, strain SLT2, active compounds read low 1.01 and 1 | locus YHR079C, strain IRE1 (second series), active compounds read low 1.01 | locus YHR079C, strain IRE1, active compounds read low 1.01 | locus YHR094C, strain hxt1, active compounds read low 1.02 | locus YHR129C, strain ARP1, active compounds read low 1.01 | locus YHR142W, strain chs7, active compounds read low 0.964 | locus YHR200W, strain rpn10, active compounds read low 1.01 | locus YIL066C, strain RNR3, active compounds read low 0.996 | locus YIL073C, strain SPO22, active compounds read low 1.07 | locus YIL125W, strain kgd1, active compounds read low 0.999 | locus YIR030C, strain dcg1, active compounds read low 1.01 | locus YJL092W, strain hpr5, active compounds read low 0.992 | locus YJL095W, strain BCK1 (second series), active compounds read low 0.996 | locus YJL095W, strain BCK1, active compounds read low 0.976 and 1.01 | locus YJL115W, strain asf1, active compounds read low 0.973 | locus YJL129C, strain trk1, active compounds read low 0.993 | locus YJL134W, strain LCB3, active compounds read low 1 | locus YJL154C, strain vps35, active compounds read low 0.983 | locus YJL164C, strain tpk1, active compounds read low 1.01 | locus YJL166W, strain qcr8, active compounds read low 1 | locus YJL168C, strain set2, active compounds read low 1 | locus YJL187C, strain SWE1 (second series), active compounds read low 0.982 | locus YJL187C, strain SWE1, active compounds read low 1.01 | locus YJR043C, strain POL32, active compounds read low 0.994

Reference: PubChem BioAssay AID1159580 (chemical genetic matrix, 2015)
